# In PubChem BioAssay AID1159580 (chemical genetic matrix, 2015):
# In all, about 5,500 compounds went through this assay and about 2,000 (36%) were called active. Not shown: some 18% with an inconclusive outcome. The list shows a part of the results. Unmarked numbers belong to inactive results. No stated cut-off is given here; in the data, active means normalized growth mostly below about 0.91 (no sharp cut-off); inconclusive means no clear call, values can overlap the other calls; inactive means mostly above about 0.92.
# Experiment: chemical genetic growth profiling, strain panel (AID 1159580);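 further: tested at 20 µM; growth read once vehicle control cultures reached saturation at 30 °C; 1 = growth at the plate median or of vehicle wells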
# Details: growth OD
# [1] = S. cerevisiae deletion strains, locus YAL013W, strain DEP1, stronger effect = lower value
# [2] = S. cerevisiae deletion strains, locus YBR229C, strain ROT2, stronger effect = lower value
# [3] = S. cerevisiae deletion strains, locus YCL061C, strain MRC1, stronger effect = lower value
# [4] = S. cerevisiae deletion strains, locus YDL101C, strain DUN1, stronger effect = lower value
# [5] = S. cerevisiae deletion strains, locus YDR150W, strain NUM1, stronger effect = lower value
# [6] = S. cerevisiae deletion strains, locus YEL061C, strain CIN8, stronger effect = lower value
# [7] = S. cerevisiae deletion strains, locus YGR078C, strain PAC10, stronger effect = lower value
# [8] = S. cerevisiae deletion strains, locus YHR030C, strain SLT2, stronger effect = lower value
# [9] = S. cerevisiae deletion strains, locus YHR087W, strain rtc3, stronger effect = lower value
# [10] = S. cerevisiae deletion strains, locus YJR043C, strain POL32, stronger effect = lower value
# [11] = S. cerevisiae deletion strains, locus YJR075W, strain HOC1, stronger effect = lower value
# [12] = S. cerevisiae deletion strains, locus YLR039C, strain RIC1, stronger effect = lower value
# [13] = S. cerevisiae deletion strains, locus YLR058C, strain SHM2 (second series), stronger effect = lower value
# [14] = S. cerevisiae deletion strains, locus YLR085C, strain ARP6, stronger effect = lower value
# [15] = S. cerevisiae deletion strains, locus YLR262C, strain YPT6, stronger effect = lower value
# [16] = S. cerevisiae deletion strains, locus YML094W, strain GIM5, stronger effect = lower value
# [17] = S. cerevisiae deletion strains, locus YMR219W, strain ESC1, stronger effect = lower value
# [18] = S. cerevisiae deletion strains, locus YMR263W, strain SAP30, stronger effect = lower value
# [19] = S. cerevisiae deletion strains, locus YMR307W, strain GAS1, stronger effect = lower value
# [20] = S. cerevisiae deletion strains, locus YNL153C, strain GIM3, stronger effect = lower value
# [21] = S. cerevisiae deletion strains, locus YNL298W, strain CLA4 (second series), stronger effect = lower value
# [22] = S. cerevisiae deletion strains, locus YNL322C, strain KRE1, stronger effect = lower value
# [23] = S. cerevisiae deletion strains, locus YNR030W, strain Alg12, stronger effect = lower value
# [24] = S. cerevisiae deletion strains, locus YPL055C, strain LGE1, stronger effect = lower value
# [25] = S. cerevisiae deletion strains, locus YPL241C, strain CIN2, stronger effect = lower value
# [26] = S. cerevisiae deletion strains, locus YPR135W, strain CTF4, stronger effect = lower value
# [27] = S. cerevisiae strains, strain wild type, stronger effect = lower value
# [28] = S. cerevisiae deletion strains, locus YHR079C, strain IRE1, stronger effect = lower value
# [29] = S. cerevisiae deletion strains, locus YJL095W, strain BCK1, stronger effect = lower value
# [30] = S. cerevisiae deletion strains, locus YJR066W, strain TOR1, stronger effect = lower value
# [31] = S. cerevisiae deletion strains, locus YLR113W, strain HOG1, stronger effect = lower value
# [32] = S. cerevisiae deletion strains, locus YNL183C, strain NPR1, stronger effect = lower value
# [33] = S. cerevisiae deletion strains, locus YOR231W, strain MKK1, stronger effect = lower value
# [34] = S. cerevisiae deletion strains, locus YPL256C, strain CLN2, stronger effect = lower value
compound,measurement,setting,value
Cc1cc(=O)n2[nH]cc(C#N)c2n1,normalized growth,[1],1
same,normalized growth,[2],1
same,normalized growth,[3],1.02
same,normalized growth,[4],1.01
same,normalized growth,[5],1.04
same,normalized growth,[6],0.999
same,normalized growth,[7],1.01
same,normalized growth,[8],1.09
same,normalized growth,[9],1.01
same,normalized growth,[10],1.02
same,normalized growth,[11],0.995
same,normalized growth,"S. cerevisiae deletion strains, locus YKL190W, strain CNB1, stronger effect = lower value",0.981
same,normalized growth,[12],1.01
same,normalized growth,[13],1
same,normalized growth,[14],1
same,normalized growth,[15],1.04
same,normalized growth,[16],0.995
same,normalized growth,[17],0.994
same,normalized growth,[18],1.04
same,normalized growth,[19],0.968
same,normalized growth,[20],1.02
same,normalized growth,[21],1.01
same,normalized growth,[22],1
same,normalized growth,[23],1.01
same,normalized growth,[24],1.06
same,normalized growth,[25],0.99
same,normalized growth,[26],1.09
same,normalized growth,[27],0.993
CSC(=CC(=O)c1ccc(Cl)cc1)SC,normalized growth,[1],0.884 (active)
same,normalized growth,[2],0.867 (active)
same,normalized growth,[3],0.848 (active)
same,normalized growth,[4],0.836 (active)
same,normalized growth,"S. cerevisiae deletion strains, locus YDL134C, strain PPH21, stronger effect = lower value",0.747 (active)
same,normalized growth,[5],0.888
same,normalized growth,[6],0.74 (active)
same,normalized growth,[7],0.872 (active)
same,normalized growth,"S. cerevisiae deletion strains, locus YGR229C, strain SMI1, stronger effect = lower value",0.884 (active)
same,normalized growth,[8],0.218 (active)
same,normalized growth,[9],0.829 (active)
same,normalized growth,"S. cerevisiae deletion strains, locus YJL187C, strain SWE1, stronger effect = lower value",0.869 (active)
same,normalized growth,[10],0.874 (active)
same,normalized growth,[11],0.828 (active)
same,normalized growth,[12],0.421 (active)
same,normalized growth,[13],0.836 (active)
same,normalized growth,[14],0.394 (active)
same,normalized growth,[15],0.431 (active)
same,normalized growth,[16],0.79 (active)
same,normalized growth,[17],0.889 (active)
same,normalized growth,[18],0.874 (active)
same,normalized growth,[19],0.286 (active)
same,normalized growth,"S. cerevisiae deletion strains, locus YNL128W, strain TEP1, stronger effect = lower value",0.888 (active)
same,normalized growth,[20],0.879 (active)
same,normalized growth,[21],0.645 (active)
same,normalized growth,[22],0.895 (active)
same,normalized growth,[23],0.765 (active)
same,normalized growth,[24],0.771 (active)
same,normalized growth,[25],0.685 (active)
same,normalized growth,[26],0.352 (active)
same,normalized growth,[27],0.811 (active)
COC1=C(O)C(=O)c2c(cc3oc(C(C)=O)c(O)c3c2O)C1=O,normalized growth,[8],0.986
same,normalized growth,[28],1.01
same,normalized growth,[29],1.03
same,normalized growth,[30],0.957
same,normalized growth,[31],1.04
same,normalized growth,[32],0.973
same,normalized growth,[33],0.999
same,normalized growth,[34],0.973
Cc1csc(NC(=O)Nc2ccc(C(F)(F)F)cc2)c1Cl,normalized growth,"S. cerevisiae deletion strains, locus YAR019C, strain CDC15, stronger effect = lower value",0.958
same,normalized growth,"S. cerevisiae deletion strains, locus YBL105C, strain PKC1, stronger effect = lower value",0.96
same,normalized growth,"S. cerevisiae deletion strains, locus YBR135W, strain CKS1, stronger effect = lower value",0.948
same,normalized growth,"S. cerevisiae deletion strains, locus YBR136W, strain MEC1, stronger effect = lower value",0.957
same,normalized growth,"S. cerevisiae deletion strains, locus YBR160W, strain CDC28, stronger effect = lower value",0.943
same,normalized growth,"S. cerevisiae deletion strains, locus YDL017W, strain CDC7, stronger effect = lower value",0.954
same,normalized growth,"S. cerevisiae deletion strains, locus YDL028C, strain MPS1, stronger effect = lower value",0.962
same,normalized growth,[4],0.988
same,normalized growth,"S. cerevisiae deletion strains, locus YDL108W, strain KIN28, stronger effect = lower value",0.948
same,normalized growth,"S. cerevisiae deletion strains, locus YDL132W, strain cdc53, stronger effect = lower value",0.969
same,normalized growth,"S. cerevisiae deletion strains, locus YDL214C, strain PRR2, stronger effect = lower value",0.836
same,normalized growth,"S. cerevisiae deletion strains, locus YDR052C, strain DBF4, stronger effect = lower value",0.961
same,normalized growth,"S. cerevisiae deletion strains, locus YDR054C, strain cdc34, stronger effect = lower value",0.949
same,normalized growth,"S. cerevisiae deletion strains, locus YDR226W, strain ADK1, stronger effect = lower value",0.96
same,normalized growth,"S. cerevisiae deletion strains, locus YDR477W, strain SNF1, stronger effect = lower value",0.905
same,normalized growth,"S. cerevisiae deletion strains, locus YER123W, strain YCK3, stronger effect = lower value",0.802
same,normalized growth,"S. cerevisiae deletion strains, locus YER133W, strain GLC7, stronger effect = lower value",0.897
same,normalized growth,"S. cerevisiae deletion strains, locus YFL009W, strain cdc4, stronger effect = lower value",0.951
same,normalized growth,"S. cerevisiae deletion strains, locus YFL029C, strain CAK1, stronger effect = lower value",0.946
same,normalized growth,"S. cerevisiae deletion strains, locus YFR003C, strain YPI1, stronger effect = lower value",0.957
same,normalized growth,"S. cerevisiae deletion strains, locus YFR019W, strain FAB1, stronger effect = lower value",0.884
same,normalized growth,"S. cerevisiae deletion strains, locus YFR028C, strain CDC14, stronger effect = lower value",0.945
same,normalized growth,"S. cerevisiae deletion strains, locus YGR040W, strain KSS1, stronger effect = lower value",0.892
same,normalized growth,"S. cerevisiae deletion strains, locus YGR052W, strain FMP48, stronger effect = lower value",0.884
same,normalized growth,"S. cerevisiae deletion strains, locus YGR092W, strain DBF2, stronger effect = lower value",0.861
same,normalized growth,[8],0.858
same,normalized growth,[28],0.815
same,normalized growth,"S. cerevisiae deletion strains, locus YHR082C, strain KSP1, stronger effect = lower value",0.873
same,normalized growth,"S. cerevisiae deletion strains, locus YHR205W, strain SCH9, stronger effect = lower value",0.78
same,normalized growth,"S. cerevisiae deletion strains, locus YIL147C, strain SLN1, stronger effect = lower value",0.958
same,normalized growth,[29],0.832
same,normalized growth,"S. cerevisiae deletion strains, locus YJL128C, strain PBS2, stronger effect = lower value",0.891
same,normalized growth,"S. cerevisiae deletion strains, locus YJL157C, strain FAR1, stronger effect = lower value",0.849
same,normalized growth,"S. cerevisiae deletion strains, locus YJR016C, strain ILV3, stronger effect = lower value",0.95
same,normalized growth,"S. cerevisiae deletion strains, locus YJR066W, strain TOR1 (second series), stronger effect = lower value",0.854
same,normalized growth,[30],0.92
same,normalized growth,"S. cerevisiae deletion strains, locus YKL048C, strain ELM1, stronger effect = lower value",0.892
same,normalized growth,"S. cerevisiae deletion strains, locus YKL067W, strain YNK1, stronger effect = lower value",0.831
same,normalized growth,"S. cerevisiae deletion strains, locus YKL101W, strain HSL1, stronger effect = lower value",0.831
same,normalized growth,"S. cerevisiae deletion strains, locus YKL193C, strain SDS22, stronger effect = lower value",0.951
same,normalized growth,"S. cerevisiae deletion strains, locus YKL203C, strain TOR2, stronger effect = lower value",0.957
same,normalized growth,[31],0.675 (active)
same,normalized growth,"S. cerevisiae deletion strains, locus YLR133W, strain CKI1, stronger effect = lower value",0.823
same,normalized growth,"S. cerevisiae deletion strains, locus YLR403W, strain SFP1, stronger effect = lower value",0.871
same,normalized growth,"S. cerevisiae deletion strains, locus YML070W, strain DAK1, stronger effect = lower value",0.802
same,normalized growth,"S. cerevisiae deletion strains, locus YMR001C, strain CDC5, stronger effect = lower value",0.954
same,normalized growth,"S. cerevisiae deletion strains, locus YMR205C, strain PFK2 (second series), stronger effect = lower value",0.833
same,normalized growth,"S. cerevisiae deletion strains, locus YMR277W, strain FCP1, stronger effect = lower value",0.966
same,normalized growth,"S. cerevisiae deletion strains, locus YNL006W, strain LST8, stronger effect = lower value",0.968
same,normalized growth,"S. cerevisiae deletion strains, locus YNL020C, strain ARK1, stronger effect = lower value",0.823
same,normalized growth,"S. cerevisiae deletion strains, locus YNL161W, strain CBK1, stronger effect = lower value",0.957
same,normalized growth,[32],0.829
same,normalized growth,"S. cerevisiae deletion strains, locus YNL207W, strain RIO2, stronger effect = lower value",0.945
same,normalized growth,"S. cerevisiae deletion strains, locus YNL222W, strain SSU72, stronger effect = lower value",0.95
same,normalized growth,"S. cerevisiae deletion strains, locus YNL307C, strain MCK1 (second series), stronger effect = lower value",0.84
same,normalized growth,"S. cerevisiae deletion strains, locus YOL078W, strain AVO1, stronger effect = lower value",0.946
same,normalized growth,"S. cerevisiae deletion strains, locus YOL136C, strain PFK27, stronger effect = lower value",0.801
same,normalized growth,"S. cerevisiae deletion strains, locus YOR061W, strain CKA2, stronger effect = lower value",0.842
same,normalized growth,"S. cerevisiae deletion strains, locus YOR119C, strain RIO1, stronger effect = lower value",0.942
same,normalized growth,[33],0.762
same,normalized growth,"S. cerevisiae deletion strains, locus YOR329C, strain SCD5, stronger effect = lower value",0.962
same,normalized growth,"S. cerevisiae deletion strains, locus YPL031C, strain PHO85, stronger effect = lower value",0.892
same,normalized growth,"S. cerevisiae deletion strains, locus YPL153C, strain RAD53, stronger effect = lower value",0.88
same,normalized growth,"S. cerevisiae deletion strains, locus YPL204W, strain HRR25, stronger effect = lower value",0.868
same,normalized growth,"S. cerevisiae deletion strains, locus YPL209C, strain IPL1, stronger effect = lower value",0.946
same,normalized growth,[34],0.724 (active)
same,normalized growth,"S. cerevisiae deletion strains, locus YPR025C, strain CCL1, stronger effect = lower value",0.966
same,normalized growth,"S. cerevisiae deletion strains, locus YPR106W, strain ISR1, stronger effect = lower value",0.932
same,normalized growth,"S. cerevisiae deletion strains, locus YPR111W, strain DBF20, stronger effect = lower value",0.927
same,normalized growth,"S. cerevisiae deletion strains, strain NNK1, stronger effect = lower value",0.93
same,normalized growth,"S. cerevisiae deletion strains, strain TSCII, stronger effect = lower value",0.945
